Experimental data published in PubChem BioAssay (NCI).
This is part of a sample that, as a whole, favours compounds with a hit. Of some 79,000 tested, about 15% had one in any assay. Unmarked numbers belong to inactive results. Active and inactive are the calls of the source. Cut-off read from the data, not from the text of the source: active = growth inhibition above about 70%; inactive = the rest.

Test: NCI Yeast Anticancer Drug Screen. Data for the mec2-1 strain (AID 157)
Settings: S. cerevisiae mec2-1 strain, at 50.0 µM, hits give high values
Method in brief: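 Compounds were applied to mec2-1 yeast cells. Their growth was then compared with that of vehicle-treated cultures to give growth inhibition.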
With O=S(=O)(CS(=O)(=O)c1ccccc1Br)c1ccccc1Br the growth inhibition was 30.3%. With c1ccc2c(c1)C1CC3N=NC1C23 (stereo not given) the growth inhibition was -1.35%. Molecule O=C1C(=O)N(CN2CCCCC2)c2ccccc21 has a growth inhibition of -40.9%. Work on CCCCOc1ccccc1C(=O)OC yielded a growth inhibition of 5.55%. CC(=O)NCCc1ccc(OC(C)=O)c(OC(C)=O)c1 gave a growth inhibition of -10.6%. Work on CC(NC(=O)C(Cc1ccccc1)NC(=O)OCc1ccccc1)C(=O)NC1C(CO)OC(n2cnc3c(N)ncnc32)C1O (stereo not given) yielded a growth inhibition of -3.9%. Work on Cc1cc(C(C)(C)CC(=O)O)cc(C)c1C yielded a growth inhibition of 37.4%. CC(=O)NC(CCCN)C(=O)NCc1ccccc1 (stereo not given) gave a growth inhibition of -19.2%. Molecule CCCCCCCCCC(=O)OCCCC(CCCOC(=O)CCCCCCCCC)OC(=O)CCCCCCCCC has a growth inhibition of -6.85%. Work on Cc1ccc(Nc2nnc(-c3ccc4c(c3)OCO4)o2)c(C)c1 yielded a growth inhibition of 1.6%. C(=C\C[P+](c1ccccc1)(c1ccccc1)c1ccccc1)/C[P+](c1ccccc1)(c1ccccc1)c1ccccc1 showed a growth inhibition of 13%. In the case of CCCCn1c2nc3ccccc3c-2nc2cc(OC)c(OC)cc21, the growth inhibition is reported as 15.3%. CCOc1ccc(NC(=O)Nc2cccc(Cl)c2C)cc1 showed a growth inhibition of 9.25%. For Ic1ccc(Nc2ncnc3sc4c(c23)CCCC4)cc1, the growth inhibition was -14%. With CC(=O)Oc1cccc(CN2CCc3ccccc3C2)c1 the growth inhibition was -7.95%. In the case of CN(C)c1ccc(C=C(C(=O)O)C(=O)O)cc1, the growth inhibition is reported as 15.3%. For COc1ccc(OC)c(NC(=O)Nc2cc(Cl)ccc2C)c1, the growth inhibition was 0.65%. COC1OC(C)CC(O)C1O (stereo not given) gave a growth inhibition of -7.05%. With COCCNC(c1ccccc1)C(O)c1ccccc1 (stereo not given) the growth inhibition was -15.6%. Molecule C[N+](C)(C)/N=C/c1ccc(O)c(O)c1 has a growth inhibition of -23.8%. With COc1cc(C(C)O)c[n+](Cc2ccccc2)c1 (stereo not given) the growth inhibition was -7.3%. With COc1ccc(NC(=O)CC(=O)n2nc(-c3ccccc3)c(N=Nc3ccccc3C)c2-c2ccccc2)cc1 the growth inhibition was -2.1%. COC1OCC(NC(=O)CNC(=O)CCCCCCCCCCCCC(C)C)C(O)C1O (stereo not given) showed a growth inhibition of 5.55%. O=S1(=O)C2CCC(C2)C1Cl (stereo not given) gave a growth inhibition of 2.75%. Work on NC(N)=NNC(=S)S yielded a growth inhibition of -5.15%. With COC(=O)C(=[N+]=[N-])C(=O)c1cccc([N+](=O)[O-])c1 the growth inhibition was 15.5%. Clc1ccc2oc(N3CCOCC3)nc2c1 gave a growth inhibition of 23.6%. O.[Cl][Pt].[NH-]CC[S-] gave a growth inhibition of 4%. In the case of CCC(/C=C\C(C)C1CCC2C3CC=C4CC(OC)CCC4(C)C3CCC12C)C(C)C (stereo not given), the growth inhibition is reported as 5.1%. ClC[P+](c1ccccc1)(c1ccccc1)c1ccccc1 showed a growth inhibition of 19.3%. In the case of CCCCCCCCCCN=C(N)CSSCC(N)=NCCCCCCCCCC, the growth inhibition is reported as 97% (active). Work on COc1ccc(OC)c2cc3c(cc12)C(=O)C(C)=C(C)C3=O yielded a growth inhibition of -2.55%. For CCCCCOCC(O)CNCCNCC(O)COCCCCC (stereo not given), the growth inhibition was 0%. Work on CC[n+]1c(C)sc2cc(Cl)c(-c3ccccc3)cc21 yielded a growth inhibition of 17.2%. In the case of C=CCC[P+](c1ccccc1)(c1ccccc1)c1ccccc1, the growth inhibition is reported as 34.1%. For Nc1nnc2nc(C(C(=O)/C=C\c3cccc(O)c3)c3nc4nnc(N)n4[nH]c3=O)c(=O)[nH]n12, the growth inhibition was 15.1%. Molecule C/C(=N\[N+](C)(C)C)c1ccc2ccccc2c1 has a growth inhibition of -2.45%. Molecule C=CCCC(C)(C(=O)OCC)C(=O)OCC has a growth inhibition of -15.8%. With O=C(/C=C/C=C/c1ccccc1)CCc1ccccc1 the growth inhibition was 17.2%. Molecule C[C@H]1C[C@H]2[C@@H]3CC[C@@]4(OCC4=O)[C@@]3(C)C[C@H](O)[C@]2(F)[C@@]2(C)C=CC(=O)C=C12 has a growth inhibition of -24.4%.

Test: NCI Yeast Anticancer Drug Screen. Data for the sgs1 mgt1 strain (AID 161);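 note: 0% = growth of cultures given vehicle only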
Settings: S. cerevisiae sgs1 mgt1 strain, at 50.0 µM, hits give high values
Method in brief: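 Yeast cells carrying a defined DNA-repair defect were exposed to test compounds. Growth inhibition was measured relative to vehicle-treated controls.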
Work on O=S(=O)(CS(=O)(=O)c1ccccc1Br)c1ccccc1Br yielded a growth inhibition of -16%. With c1ccc2c(c1)C1CC3N=NC1C23 (stereo not given) the growth inhibition was -10.5%. For O=C1C(=O)N(CN2CCCCC2)c2ccccc21, the growth inhibition was 26.4%. CCCCOc1ccccc1C(=O)OC gave a growth inhibition of 21.8%. For CC(=O)NCCc1ccc(OC(C)=O)c(OC(C)=O)c1, the growth inhibition was 26.2%. In the case of CC(NC(=O)C(Cc1ccccc1)NC(=O)OCc1ccccc1)C(=O)NC1C(CO)OC(n2cnc3c(N)ncnc32)C1O (stereo not given), the growth inhibition is reported as -2.1%. Work on Cc1cc(C(C)(C)CC(=O)O)cc(C)c1C yielded a growth inhibition of 27.6%. For CC(=O)NC(CCCN)C(=O)NCc1ccccc1 (stereo not given), the growth inhibition was -20.3%. CCCCCCCCCC(=O)OCCCC(CCCOC(=O)CCCCCCCCC)OC(=O)CCCCCCCCC gave a growth inhibition of -6.25%. Molecule Cc1ccc(Nc2nnc(-c3ccc4c(c3)OCO4)o2)c(C)c1 has a growth inhibition of -4.4%. With C(=C\C[P+](c1ccccc1)(c1ccccc1)c1ccccc1)/C[P+](c1ccccc1)(c1ccccc1)c1ccccc1 the growth inhibition was 4.95%. For CCCCn1c2nc3ccccc3c-2nc2cc(OC)c(OC)cc21, the growth inhibition was 14.6%. Molecule CCOc1ccc(NC(=O)Nc2cccc(Cl)c2C)cc1 has a growth inhibition of 11.4%. For Ic1ccc(Nc2ncnc3sc4c(c23)CCCC4)cc1, the growth inhibition was -16.9%. For CC(=O)Oc1cccc(CN2CCc3ccccc3C2)c1, the growth inhibition was 1.55%. Work on CN(C)c1ccc(C=C(C(=O)O)C(=O)O)cc1 yielded a growth inhibition of -8.1%. COc1ccc(OC)c(NC(=O)Nc2cc(Cl)ccc2C)c1 showed a growth inhibition of -2.3%. Molecule COC1OC(C)CC(O)C1O (stereo not given) has a growth inhibition of 14.7%. Molecule COCCNC(c1ccccc1)C(O)c1ccccc1 (stereo not given) has a growth inhibition of -5.15%. C[N+](C)(C)/N=C/c1ccc(O)c(O)c1 showed a growth inhibition of -15.3%. Molecule COc1cc(C(C)O)c[n+](Cc2ccccc2)c1 (stereo not given) has a growth inhibition of -16.1%. In the case of COc1ccc(NC(=O)CC(=O)n2nc(-c3ccccc3)c(N=Nc3ccccc3C)c2-c2ccccc2)cc1, the growth inhibition is reported as -0.8%. Molecule COC1OCC(NC(=O)CNC(=O)CCCCCCCCCCCCC(C)C)C(O)C1O (stereo not given) has a growth inhibition of 8.75%. For O=S1(=O)C2CCC(C2)C1Cl (stereo not given), the growth inhibition was 7.45%. With NC(N)=NNC(=S)S the growth inhibition was 23.5%. With COC(=O)C(=[N+]=[N-])C(=O)c1cccc([N+](=O)[O-])c1 the growth inhibition was 5.75%. In the case of Clc1ccc2oc(N3CCOCC3)nc2c1, the growth inhibition is reported as 22%. Work on O.[Cl][Pt].[NH-]CC[S-] yielded a growth inhibition of 12.3%. CCC(/C=C\C(C)C1CCC2C3CC=C4CC(OC)CCC4(C)C3CCC12C)C(C)C (stereo not given) gave a growth inhibition of -3.4%. ClC[P+](c1ccccc1)(c1ccccc1)c1ccccc1 gave a growth inhibition of 13.2%. In the case of CCCCCCCCCCN=C(N)CSSCC(N)=NCCCCCCCCCC, the growth inhibition is reported as 97.1% (active). COc1ccc(OC)c2cc3c(cc12)C(=O)C(C)=C(C)C3=O gave a growth inhibition of 10.8%. CCCCCOCC(O)CNCCNCC(O)COCCCCC (stereo not given) gave a growth inhibition of 14.3%. In the case of CC[n+]1c(C)sc2cc(Cl)c(-c3ccccc3)cc21, the growth inhibition is reported as 30.4%. C=CCC[P+](c1ccccc1)(c1ccccc1)c1ccccc1 showed a growth inhibition of 28.2%. With Nc1nnc2nc(C(C(=O)/C=C\c3cccc(O)c3)c3nc4nnc(N)n4[nH]c3=O)c(=O)[nH]n12 the growth inhibition was 19.6%. With C/C(=N\[N+](C)(C)C)c1ccc2ccccc2c1 the growth inhibition was -1.6%. With C=CCCC(C)(C(=O)OCC)C(=O)OCC the growth inhibition was -23.9%. O=C(/C=C/C=C/c1ccccc1)CCc1ccccc1 showed a growth inhibition of 24.2%. C[C@H]1C[C@H]2[C@@H]3CC[C@@]4(OCC4=O)[C@@]3(C)C[C@H](O)[C@]2(F)[C@@]2(C)C=CC(=O)C=C12 showed a growth inhibition of 1.6%.
